DRD3 agonist: D3 dopamine receptor (human) agonism. D3R DiscoveRx beta-arrestin cells, luminescence, 90 min. max activation, %. 410,000 compounds, 0.58% hits; in the data active = max activation above about 30%
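Cells at 1500/well, incubated overnight, then treated with pinned compounds (dopamine as control) for 90 min at 37 degrees C. DiscoveRx reagent added for 30 - 60 minutes at room temperature; luminescence read.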
BRCA1 expr act: BRCA1 expression activation. AID 624202. Potency, µM (series often up to 46.1 µM), actives largely listed as activators. MCF7-BRCA1-FFLuc reporter, luminescence, 48 h; response scale: scaled: vehicle 0%, 10 µM genistein 100%. 380,000 compounds, 1.1% hits; also: nearly all actives have a fitted effect of over 80% in size
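MCF7 cells carrying a BRCA1-firefly luciferase reporter (2000 cells/well, phenol-red free MEM) were attached for 2 h at 37 °C, then given compounds for 48 h. Luminescence was read 15 min after luciferase reagent; activity normalized to genistein (10 microM) and DMSO.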
PTHR1 ag: agonists of human PTHR1 parathyroid hormone receptor | HEK293 GP2 PTHR1 cells, GloSensor cAMP luminescence, 1 h | Potency, µM (titrated, usually from 115 µM), most hits filed as activators | AID 743266 | 410,000 compounds, 0.075% hits | Q03431; also: nearly all actives have a fitted effect of over 55% in size
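HEK-293-derived GP2 cells expressing PTHR1 and a GloSensor cAMP reporter, 3,000/well, plated overnight, given luciferin plus IBMX (each 0.5 mM as added) for 1 h at 37 °C, then compound for 1 h at 37 °C. Luminescence was read after 15 min at room temperature.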
RGS4 inhibitor: blocks human RGS4-accelerated GTP hydrolysis. P49798. Transcreener GDP fluorescence polarization, RGS4-accelerated GTP hydrolysis. Potency, µM (top dose mostly 114 µM), most hits filed as inhibitors. 390,000 compounds, 0.039% hits. AID 504845; also: nearly all actives have a fitted effect of over 75% in size
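MLSMR compounds (23 nl, pin-transferred) preincubated 10 min at room temperature with a 500nM (2x) first reagent, then RGS4 at 900nM (2x) plus Transcreener GDP mix added; fluorescence polarization (620/688 nm) read before and after 90 min at 30 °C.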
DRD3 antagonist: D3 dopamine receptor (human) antagonism; P35462; D3R cells, DiscoveRx beta-arrestin luminescence, antagonist mode; stronger effect = lower value; max response, negative = inhibition, %; 360,000 compounds, 2.5% hits; AID 652054; in the data active = max response below about -50%; inconclusive = no clear call, values can overlap the other calls
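Cells expressing the human receptor were seeded at 1500 cells/well, incubated overnight at 37 degrees C in 5% CO2, then exposed to library compounds with dopamine controls for 90 minutes at 37 degrees C before luminescent detection.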
B2AR arrestin: beta2AR (human) beta-arrestin recruitment activity; 330,000 compounds, 0.02% hits; Potency, µM (highest dose often 46.1 µM), usual class: activators; P07550; AID 492947; beta-arrestin recruitment to beta2AR, cell-based reporter; also: nearly all actives have a fitted effect of over 65% in size
Target sequence (P07550 whole entry, looked up): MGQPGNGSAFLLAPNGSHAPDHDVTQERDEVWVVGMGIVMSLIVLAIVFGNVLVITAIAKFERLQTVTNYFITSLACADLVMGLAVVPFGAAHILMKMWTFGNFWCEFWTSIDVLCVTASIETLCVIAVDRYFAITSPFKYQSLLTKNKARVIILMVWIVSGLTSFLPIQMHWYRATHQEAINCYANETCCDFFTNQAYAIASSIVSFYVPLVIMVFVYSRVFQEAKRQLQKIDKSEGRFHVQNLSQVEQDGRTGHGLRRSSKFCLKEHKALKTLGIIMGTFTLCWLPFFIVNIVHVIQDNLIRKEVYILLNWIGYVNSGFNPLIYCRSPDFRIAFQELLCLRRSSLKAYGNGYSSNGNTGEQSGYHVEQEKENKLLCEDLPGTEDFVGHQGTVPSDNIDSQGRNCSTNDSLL
Hits are given with their value; – = inactive; ? = inconclusive; · = not tested or not shown. The list is not random: actives were taken first. Their share in the collection is about 3.7%. Unless noted, calls follow the shape of the dose curve; as a rule, active = well fitted curve in the direction sought with a large enough effect; inconclusive = small, poorly fitted or top-dose-only effect, or another doubt; inactive = no such curve, though single readings can be large; an effect the other way counts as inactive or inconclusive.

SMILES	DRD3 agonist	BRCA1 expr act	PTHR1 ag	RGS4 inhibitor	DRD3 antagonist	B2AR arrestin
O=C(Nc1ccc(Nc2ccccc2)cc1)c1ccc(Cl)cc1	–	–	–	–	–	·
C[C@H]1CN([C@@H](C)CO)C(=O)CCCn2nncc2CO[C@@H]1CN(C)C(=O)c1ccccc1	–	–	–	·	–	·
CCc1ccc2[nH]cc(S(=O)(=O)c3ccc(C(C)C)cc3)c(=O)c2c1	–	·	–	–	·	·
Cc1nn(-c2ccccc2)c(C)c1/C=N/NC(=O)CSc1nnc(SCc2ccccc2Cl)s1	–	12.6µM	–	–	–	?
CC(C)OC(=O)c1cccc(NC(=O)c2ccccc2)c1	–	11µM	–	–	–	–
c1ccc(-c2ccccc2OCCCN2CCCCC2)cc1	–	–	–	–	–	–
Cc1ccccc1C(=O)NC1CC2CCCC(C1)N2Cc1ccc(Cl)cc1 (stereo not given)	–	–	–	–	-96.9	–
CC(=O)c1ccc(N2CCN(CC(=O)NCc3ccccc3)CC2)cc1	–	–	–	–	–	–
Cc1ccc(-c2csc(C3C(N)=NC(S)=C(C#N)C34CCCCC4)n2)cc1 (stereo not given)	–	–	–	?	-72	–
Oc1c(Br)cc(/C=N/n2c(-c3ccccc3)n[nH]c2=S)c(Br)c1O	·	·	·	·	·	–
O=C1CC(SCc2nc3ccccc3[nH]2)C(=O)N1c1ccc(F)cc1 (stereo not given)	–	–	–	–	-65.8	–
CCOc1ccc(OCCC(=O)N2CCc3cc(OC)c(OC)cc3C2)cc1	–	–	–	–	–	–
CC(=O)NCCc1nc2cc(NS(=O)(=O)c3ccc(Cl)cc3)ccc2n1C	–	–	–	–	–	–
Cc1ccccc1NC(=O)Cc1nc(COC(=O)c2cccc(C)c2O)cs1	–	–	–	–	–	–
COc1ccc(-c2oc3ncn4nc(-c5ccc(Cl)cc5)nc4c3c2-c2ccc(OC)cc2)cc1	–	–	–	–	·	·
O=C(O)c1ccc(NC(=O)c2cn(-c3ccccc3)nc2-c2cccc(Cl)c2)cc1	36.1	–	–	–	–	–
Oc1c(Cl)cc(Cl)cc1/C=N/NC(=S)NC1CC2C=CC1C2 (stereo not given)	–	–	–	–	-85	–
Cc1ccc(C(=O)NC2=NCCS2)cc1	·	·	·	·	·	–
O=C(N1CCN(Cc2ccccc2)CC1)C12CC3CC(CC(C3)C1)C2	–	–	–	–	-65.1	–
Cc1nn(-c2ccccc2)c(C)c1/C=N/n1c(-c2ccc(Cl)cc2)n[nH]c1=S	–	–	–	–	–	–
CCC(C(=O)Nc1ccccc1OC)n1c(C(=O)OC)cc2sc(Cl)cc21 (stereo not given)	–	·	–	–	·	·
CCc1ccccc1N1CCN(S(=O)(=O)c2ccc(F)c(C)c2)CC1	–	–	–	–	–	–
C[C@@H]1[C@H](O)[C@@H](C)/C=C/C=C\C=C\C=C\C=C\C=C\C=C\[C@H](O[C@@H]2O[C@H](C)[C@@H](O)[C@H](N)[C@@H]2O)C[C@@H]2O[C@](O)(C[C@@H](O)C[C@@H](O)[C@H](O)CC[C@@H](O)C[C@@H](O)CC(=O)O[C@H]1C)C[C@H](O)[C@H]2C(=O)O (stereo in doubt)	–	·	·	·	·	·
O=C(O)C1CCN(S(=O)(=O)c2ccc(N3CCCC3C(=O)O)c([N+](=O)[O-])c2)CC1 (stereo not given)	–	–	–	–	-82	–
CCCn1nnc(NC(=O)c2cccnc2Cl)n1	–	–	–	–	?	–
O=C(OCCF)N1CCN(/[N+]([O-])=N/Oc2ccc([N+](=O)[O-])cc2[N+](=O)[O-])CC1	·	–	·	·	·	·
CCNc1nc(C#N)nc(N2CCOCC2)n1	·	–	·	–	·	·
CCCC1=C(C(=O)OCC)C(c2ccco2)C(C#N)=C(N)O1 (stereo not given)	48.0	–	–	–	–	–
COc1cc(/C=N/NC(=O)c2cc(-c3cccc(OC(C)C)c3)nc3ccccc23)ccc1O	73	–	–	–	–	·
